Assay outcomes from PubChem.
An excerpt weighted towards active compounds, which were near 2.4% of everything screened.
TMEM16A act – activators or potentiators of mouse TMEM16A chloride channel; AID 623877; B-score at 10 µM; 0.3% of 340,000 active; HEK293 TMEM16A/YFP-H148Q/I152L, iodide quench fluorescence; stronger effect = lower value; Q8BHY3;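 active = fluorescence-ratio B-score plate-corrected deviation score at least 3 library SD below zero, with starting fluorescence score within 5 deviations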;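 also: channel opened by trigger with iodide after compound preincubation; score built on the fluorescence ratio of max minus min over baseline; more negative score means more quench and so TMEM16A activation or potentiation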
Target sequence (Q8BHY3 whole entry, looked up): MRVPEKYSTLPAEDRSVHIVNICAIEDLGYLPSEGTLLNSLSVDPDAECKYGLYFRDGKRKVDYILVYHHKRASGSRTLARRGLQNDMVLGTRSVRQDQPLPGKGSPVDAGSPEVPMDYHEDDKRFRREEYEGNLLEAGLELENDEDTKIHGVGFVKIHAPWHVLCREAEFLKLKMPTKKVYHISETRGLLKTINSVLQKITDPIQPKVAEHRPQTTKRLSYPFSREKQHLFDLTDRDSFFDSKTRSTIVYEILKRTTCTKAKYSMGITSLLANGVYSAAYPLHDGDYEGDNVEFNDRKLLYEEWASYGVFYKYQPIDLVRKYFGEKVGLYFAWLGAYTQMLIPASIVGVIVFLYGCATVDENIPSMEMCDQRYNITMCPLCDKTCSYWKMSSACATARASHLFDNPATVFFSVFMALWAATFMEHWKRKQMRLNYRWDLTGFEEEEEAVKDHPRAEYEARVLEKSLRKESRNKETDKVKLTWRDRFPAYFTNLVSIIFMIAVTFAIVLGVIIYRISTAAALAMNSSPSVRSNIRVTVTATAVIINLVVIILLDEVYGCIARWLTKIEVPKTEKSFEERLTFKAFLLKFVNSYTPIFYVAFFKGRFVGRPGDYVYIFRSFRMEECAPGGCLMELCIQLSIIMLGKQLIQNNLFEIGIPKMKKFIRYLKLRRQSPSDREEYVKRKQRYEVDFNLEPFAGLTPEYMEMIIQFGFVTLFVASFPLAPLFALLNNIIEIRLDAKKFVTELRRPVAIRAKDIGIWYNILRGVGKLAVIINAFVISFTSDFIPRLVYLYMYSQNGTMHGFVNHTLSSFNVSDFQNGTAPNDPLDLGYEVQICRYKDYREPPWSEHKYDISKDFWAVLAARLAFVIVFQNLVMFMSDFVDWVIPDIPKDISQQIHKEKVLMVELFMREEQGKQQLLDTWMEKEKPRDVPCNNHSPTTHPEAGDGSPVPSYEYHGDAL
CHT allo act – allosterically activates the human high affinity choline transporter; Q9GZV3; CHT-expressing cells, membrane potential dye, choline EC20; stronger effect = higher value; LV-AA mutant CHT in HEK293 cells; B-score at 10 µM; 0.49% of 310,000 active; AID 488977;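 active = initial fluorescence not abnormally high and integrated response B-score, plate-corrected, over 3 SD above library mean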
ANO1 block – inhibitors of mouse TMEM16A calcium-activated chloride channel. Q8BHY3. HEK293 TMEM16A/YFP iodide influx fluorescence, ionomycin. normalized B-score (activity score, 25-100; higher = stronger inhibition) at 10 µM. 1.2% of 310,000 active;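 active = ratio plate-corrected score three or more library SD toward inhibition, starting fluorescence score within five deviations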;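 also: score derived from kinetic fluorescence span divided by baseline fluorescence per well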
CHT block – human CHT choline transport inhibition; Q9GZV3; CHT-expressing cells, membrane potential dye, choline response; stronger effect = lower value; B-score at 10 µM; 0.86% of 310,000 active;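 active = B-score over 3 SD under the library average, and starting fluorescence ratio not unusually high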;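 also: choline stimulus applied at its EC90 after an EC20 pre-addition; B-score computed on integrated fluorescence ratio after choline addition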
CHT inh conf – human CHT inhibition, confirmatory screen; shares compounds with CHT block; CHT-expressing cells, choline membrane potential dye; LV-to-AA substituted CHT, HEK293 cells; CHT activity remaining % of control (stronger effect = lower value), % at 10 µM; 70% of 2,400 active;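 active = choline transporter activity left, mean of duplicates at 10 µM, below buffer-only control mean minus 3 SD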;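 also: depolarization triggered by choline at its EC90 following an EC20 pre-addition; 0% = hemicholinium-3 full block and 100% = buffer-only control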
HEK293 CHT ctr – counter-screen for CHT inhibitors: effect in parental HEK293 cells. shares compounds with CHT block. membrane potential dye, choline response; active = decrease or increase beyond buffer ±3SD. membrane potential ratio readout (active if shifted either direction beyond buffer ±3SD; no single direction) at 10 µM. 4% of 2,400 active;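 also: parental cells lack the transporter so any hit is non-specific; ratio is peak minus trough fluorescence over baseline after EC90 choline challenge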
* marks the source's active call; other numbers are inactive results.

Results for CC(=O)N1c2ccc(S(=O)(=O)NCc3ccccc3Cl)cc2CC1C (stereo not given) ?
TMEM16A act: inactive; CHT allo act: inactive; ANO1 block: inactive; CHT block: -7*; CHT inh conf: 61%*; HEK293 CHT ctr: inactive

Results for Cc1ccc(NC(=O)CSc2n[nH]c(=O)n2C2CC2)cc1S(=O)(=O)N1CCOCC1 ?
TMEM16A act: inactive; CHT allo act: inactive; ANO1 block: inactive; CHT block: -6.8*; CHT inh conf: inactive; HEK293 CHT ctr: inactive

How did COc1cc(/C=C2/C(=O)c3cccc([N+](=O)[O-])c3C2=O)c(Br)cc1O do in these assays?
TMEM16A act: inactive; CHT allo act: inactive; ANO1 block: 25*; CHT block: -7.2*; CHT inh conf: 43%*; HEK293 CHT ctr: inactive

Results for O=C(O)CN1C(=O)/C(=C/C=C/c2ccccc2)SC1=S ?
TMEM16A act: inactive; CHT allo act: inactive; ANO1 block: inactive; CHT block: -8.5*; CHT inh conf: 40%*; HEK293 CHT ctr: inactive

What do the screens show for `Cc1cc(OCc2cc(C(=O)NCCN3CCCCC3CO)no2)cc(C)c1Cl` (stereo not given)?
TMEM16A act: inactive; CHT allo act: inactive; ANO1 block: inactive; CHT block: -5.4*; CHT inh conf: 49%*; HEK293 CHT ctr: inactive

Results for O=C(Cc1ccc(F)cc1)NCCS(=O)(=O)N1CCN(c2ccccc2)CC1 ?
TMEM16A act: inactive; CHT allo act: inactive; ANO1 block: inactive; CHT block: inactive

How did Cc1cc(C(=O)CSc2n[nH]c(N)n2)c(C)n1-c1cc(F)ccc1F do in these assays?
TMEM16A act: inactive; CHT allo act: inactive; ANO1 block: inactive; CHT block: -7.1*; CHT inh conf: 52%*; HEK293 CHT ctr: inactive

How did Cc1ccc(C)c(S(=O)(=O)N2CCN(C(=O)c3cc(-c4cccs4)nn3-c3ccccc3)CC2)c1 do in these assays?
TMEM16A act: inactive; CHT allo act: inactive; ANO1 block: inactive; CHT block: inactive

Results for O=C1c2cccnc2C(O)N1C1CCCCC1 (stereo not given) ?
TMEM16A act: inactive; CHT allo act: inactive; ANO1 block: inactive; CHT block: inactive

What do the screens show for `O=C(CSc1nnc(-c2cccs2)n1CC1CCCO1)N1CCCC1` (stereo not given)?
TMEM16A act: inactive; CHT allo act: inactive; ANO1 block: inactive; CHT block: inactive

What do the screens show for `Cc1cc(C(=O)N(C)CC(=O)Nc2ccc(F)c(F)c2F)no1`?
TMEM16A act: inactive; CHT allo act: inactive; ANO1 block: inactive; CHT block: inactive

Results for COc1ccccc1-c1cc(C(F)(F)F)nc(S(=O)(=O)CCCC(=O)O)n1 ?
TMEM16A act: inactive; CHT allo act: inactive; ANO1 block: inactive; CHT block: inactive

How did CC(=O)NN1C(=O)c2ccc(Oc3cccc([N+](=O)[O-])c3)cc2C1=O do in these assays?
TMEM16A act: inactive; CHT allo act: inactive; ANO1 block: inactive; CHT block: -8.3*; CHT inh conf: 23%*; HEK293 CHT ctr: inactive

How did CCCCN(C(=O)Nc1ccccc1)C1CCS(=O)(=O)C1 (stereo not given) do in these assays?
TMEM16A act: inactive

How did COc1ccc(CCN2C(=O)/C(=C\c3ccco3)SC2=S)cc1OC do in these assays?
TMEM16A act: inactive

Results for CCOc1cc2[nH]c(=S)n(C3CCN(Cc4ccccc4)CC3)c(=O)c2cc1OCC ?
TMEM16A act: inactive; CHT allo act: inactive; ANO1 block: inactive; CHT block: -5.8*; CHT inh conf: inactive; HEK293 CHT ctr: inactive

Results for Cc1ccc(-n2c(C)cc(C3=NNC(=NC4CC4)SC3)c2C)cc1C ?
TMEM16A act: inactive; CHT allo act: inactive; ANO1 block: inactive; CHT block: -6.3*; CHT inh conf: inactive; HEK293 CHT ctr: inactive

Results for O=C(Nc1ccccc1Cl)C1CCCN(c2ncnc3c2nc2n3CCCCC2)C1 (stereo not given) ?
TMEM16A act: inactive; CHT allo act: inactive; ANO1 block: inactive; CHT block: -5.2*; CHT inh conf: 26%*; HEK293 CHT ctr: inactive
